# Values quoted from earlier work as cited in PubChem BioAssay AID977611.
# “And” between values parts separate entries of the source, which are not always exact repeats. Identical values can stand only once. Among all 3,900 compounds or so, about 3,900 (100%) were called active. No cut-off is given here; in the data, nearly all actives have Kd up to about 4200 µM. So high a share suggests a set chosen from earlier hits. The list shows a part of the results.
# Assay: PubChem AID 977611
# Conditions: PDB protein-ligand complexes, literature Kd
row,SMILES,Kd
1,Nc1ncnc2c1ncn2[C@@H]1O[C@H](COP(=O)(O)OP(=O)(O)O)[C@H]2O[C@]3(O[C@H]21)C([N+](=O)[O-])=CC([N+](=O)[O-])=CC3[N+](=O)[O-] (stereo partly drawn),2100 nM (active)
2,O=P(O)(O)OC1C(OP(=O)(O)O)C(OP(=O)(O)O)C(OP(=O)(O)O)C(OP(=O)(O)O)C1OP(=O)(O)O (stereo not drawn),180 nM (active)
3,NC(=O)c1ccc[n+]([C@@H]2O[C@H](COP(=O)([O-])OP(=O)(O)OC[C@H]3O[C@@H](n4cnc5c(N)ncnc54)[C@H](O)[C@@H]3O)[C@@H](O)[C@H]2O)c1,80 µM (active) and 63.7 µM (active)
